ELG1 genotox = inducers of genotoxicity in HEK293T ELG1-luciferase cells | HEK293T ELG1-luciferase reporter, luminescence, 16 h | Potency, µM (doses to about 46 µM), for inactives: top-dose activity change, positive = activation, most hits filed as activators | actives 1.3% (n = 330,000) | AID 504466; note: % of control where 0% means no effect; nearly all actives have a fitted effect of over 60% in size
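After overnight (16 hr) compound treatment at 37 °C, ELG1-luciferase HEK293T cells were lysed with ONE-Glo; luminescence quantified 30 min later at room temperature.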
SMN2 splice up = increases expression of the SMN2 splice variant; HEK293 SMN2-luciferase splicing reporter, luminescence, 30-36 h; Potency, µM (titrated, usually from 46.1 µM), inactives show top-dose activity change, positive = activation, actives largely listed as activators; actives 2.8% (n = 210,000); note: % of control where 0% means no effect; nearly all actives have a fitted effect of over 55% in size
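HEK293 cells carry an SMN2 […]–luciferase reporter in which exon 7 inclusion puts luciferase in frame. Cells were plated 10-12 h before compound addition, then incubated 30-36 h at 37C. ONE-Glo luminescence was read; sodium butyrate at 4.5 mM final served as control.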
NPC1 promoter act = NPC1 promoter activation | Huh7 NPC1 promoter luciferase reporter, 24 h | Potency, µM (top dose mostly 9.22 µM), for the others: at the top dose activation, actives largely listed as activators | actives 2.4% (n = 320,000) | AID 485313; note: % of control where 0% means no effect; nearly all actives have a fitted effect of over 60% in size
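Compounds in DMSO were transferred onto Huh7 NPC1-luciferase reporter cells pre-incubated 2 h; after 24 h at 37 °C, Amplite reagent was dispensed and luminescence recorded 10 min later.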
FLuc modulator = firefly luciferase modulation, counter-screen for miR-21 project; P08659; purified FLuc, Km substrates, luminescence inhibition; actives 6.9% (n = 360,000); Potency, µM (highest dose often 57.5 µM), for inactives: top-dose activity change, negative = inhibition, hits mostly inhibitors;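 note: plate controls were vehicle for no effect and reference inhibitor for full effect; nearly all actives have a fitted effect of over 55% in size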
Target sequence (P08659 whole entry, looked up): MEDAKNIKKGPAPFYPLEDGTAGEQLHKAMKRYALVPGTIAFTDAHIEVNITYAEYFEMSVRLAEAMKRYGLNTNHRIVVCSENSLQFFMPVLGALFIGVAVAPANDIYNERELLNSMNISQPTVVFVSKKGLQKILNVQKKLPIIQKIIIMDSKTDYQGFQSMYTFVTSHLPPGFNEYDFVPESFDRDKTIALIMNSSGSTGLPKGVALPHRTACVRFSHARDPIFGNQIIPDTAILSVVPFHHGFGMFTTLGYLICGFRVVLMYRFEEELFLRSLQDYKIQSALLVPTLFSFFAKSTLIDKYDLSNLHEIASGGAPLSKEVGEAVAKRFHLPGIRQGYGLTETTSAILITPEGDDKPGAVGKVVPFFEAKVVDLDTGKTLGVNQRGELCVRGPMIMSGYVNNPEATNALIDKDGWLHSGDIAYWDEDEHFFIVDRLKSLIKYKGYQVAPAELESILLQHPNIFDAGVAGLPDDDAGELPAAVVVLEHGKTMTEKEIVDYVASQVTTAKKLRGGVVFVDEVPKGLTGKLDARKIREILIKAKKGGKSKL
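Biochemical qHTS of compounds, final roughly 60 µM downward over six points, against 10 nM purified firefly luciferase using Km concentrations of substrates (10 uM D-luciferin, 10 uM ATP) in Tris acetate pH 7.5 buffer; luminescence output.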
Rab9 promoter act = activates the Rab9 promoter; Huh7 Rab9 promoter-luciferase reporter, luminescence, 24 h; Potency, µM (highest dose often 9.22 µM), for the others: at the highest dose activation, negative = inhibition, actives largely listed as activators; actives 2.8% (n = 320,000); note: % of control where 0% means no effect; nearly all actives have a fitted effect of over 60% in size
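Huh7 cells stably carrying a Rab9 promoter-luciferase reporter, 1500 cells per well in OP-MEM I with 10% FBS, treated with compound 24 hours at 37C. Luciferase activity read by luminescence after 10 minutes with Amplite reagent.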
ELG1 repair inh = inhibitors of ELG1-dependent DNA repair in HEK293T cells; HEK293T ELG1-luciferase reporter, luminescence, 16 h; DNA damage induced by 5-fluorouridine; Potency, µM (top dose mostly 46.1 µM), inactives show at the top dose activity change, negative = inhibition, most hits filed as inhibitors; AID 504467; actives 2.3% (n = 330,000); note: % is set by controls: 0 for no effect and ±100 for the full control effect; nearly all actives have a fitted effect of over 55% in size
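Step one: seed 2,000 cells per well. Step two: pin-transfer compound or DMSO alongside 5-fluorouridine. Step three: incubate 16 hr, 37 °C, 5% CO2. Step four: add ONE-Glo, wait 30 min, read luminescence.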
The depositor's hits bear a star; ? = inconclusive; . = not tested or not shown; [ ] = another dose, or the depositor's remark. Only some compounds are listed: those with a hit (about 9.2% of all), similar ones and a draw of the others. Calls come from the whole dose curve; as a rule, active = well fitted curve in the direction sought with a large enough effect; inconclusive = small, poorly fitted or top-dose-only effect, or another doubt; inactive = no such curve, though single readings can be large; an effect the other way counts as inactive or inconclusive. Potency is the fitted concentration of half-maximal effect.

SMILES | ELG1 genotox | SMN2 splice up | NPC1 promoter act | FLuc modulator | Rab9 promoter act | ELG1 repair inh
CCCn1c(NC(=S)Nc2ccccc2)nc2ccccc21 | ? | 6.1% | -1.5% | ? | -3.5% | ?
CC(=O)Nc1cccc(/C(C)=N/NC(=O)c2cccs2)c1 | ? | ? | 0.5% | 19µM* | 2.3% | ?
Cc1cccc(-n2c(C)cc(C(=O)NC3CCCCC3)c2C)c1 | ? | ? | ? | 21.3µM* | 3.55µM* | ?
Oc1cccc(/C=C/c2ccc3cccc(O)c3n2)c1 | ? | . | ? | 1.51µM* | 13.3% | ?
COc1ccc(/C=N/Nc2nn3cnnc3c3ccccc23)cc1 | -15.0% | . | 4.8% | ? | 5.4% | ?
CC(=O)N1c2ccc(S(=O)(=O)NCC3CCC(C(=O)N4CCC(C)CC4)CC3)cc2CC1C (stereo not drawn) | 1.7% | . | -0.9% | -1.2% | -0.9% | -4.3%
Cn1c(C(=O)N2CCN(Cc3ccc4c(c3)OCO4)CC2)cc2sccc21 | -3.5% | -24.1% | -0.5% | -1.4% | -3.4% | ?
C/C(=N/OC(=O)c1cccc(Cl)c1)c1nccs1 | -2.6% | -4.5% | 4.1% | 2.13µM* | 0.7% | -4.7%
CCc1noc(C)c1C(=O)OCC(=O)c1ccc(NC(C)=O)cc1F | 1.9% | . | . | . | . | -1.2%
COc1ccc(OC)c(NC(=O)c2cn(C)c(=O)c3cc(OC)c(OC)cc23)c1 | -2.2% | ? | 0.1% | -2.7% | -6.0% | 20.6µM*
Cc1cc(C(=O)COC(=O)c2ccc3c(c2)OCO3)c(C)n1CC1CCCO1 (stereo not drawn) | ? | 18.4% | 1.58µM* | 2.13µM* | 1.26µM* | ?
Cn1c2ccccc2c(=O)c2ccc(-c3ccc4c(c3)OCO4)cc21 | ? | . | 1.26µM* | 3.01µM* | 1.12µM* | ?
CC(C)c1cnc2c(c1SCc1cccc(C(F)(F)F)c1)c(=O)n(C)c(=O)n2C | . | . | . | -7.4% | . | .
CCCSc1ncc(Cl)c(C(=O)Nc2c(C(=O)c3ccc(C)cc3)oc3ccccc23)n1 | . | 9.0% | . | 0.6% | . | .
O=C(O)c1c2c(nc3ccccc13)-c1ccccc1CC2 | 8.5% | . | -0.5% | 10.7µM* | -1.7% | 10.8%
CC(NC(=O)c1ccc(Nc2nc3ccccc3n3nnnc23)cc1)c1ccccc1 (stereo not drawn) | . | 17.6% | . | -1.6% | . | .
Clc1ccccc1-c1nc2ccccc2[nH]1 | ? | . | 2.82µM* | 8.49µM* | 2µM* | ?
Cc1cc2nc(-c3ccc(=O)[nH]c3)n(Cc3ccccc3)c2cc1C | ? | . | -3.7% | 15.1µM* | 11.2% | ?
c1ccc2c(c1)nc(-c1ccncc1)n2CCNc1nc(CN2CCCCC2)cs1 | 1.7% | . | -5.4% | -0.7% | -0.8% | 24.9%
Cc1cc(NS(=O)(=O)c2ccc(NC(=O)COc3ccc(C#N)cc3)cc2)nc(C)n1 | 1.6% | . | . | . | . | 0.0%
CCCN(Cc1nnc(-c2ccccc2Cl)o1)C(=O)c1cc(S(=O)(=O)N2CCOCC2)ccc1F | -2.9% | . | 0.5% | 2.4% | -0.7% | ?
Cc1cc(C)nc(Nc2nc3ccccc3o2)n1 | 2.6% | . | 22.6% | -9.6% | 18.3% | ?
Cn1c(=O)[nH]c(=O)c2c1nc(N1CCN(c3ccccc3)CC1)n2CCSc1ncccn1 | -3.5% | 7.6% | -2.8% | 7.7% | -2.3% | ?
CCc1ccccc1Nc1nn2c(=O)c3ccc(C(=O)NCCCOC(C)C)cc3nc2s1 | . | . | 0.2% | 3.1% | -6.4% | .
CN(C)S(=O)(=O)c1ccc(C(=O)Nc2ccc(OCC(=O)N3CCOCC3)cc2)cc1 | 3.6% | -0.2% | 1.5% | 15.1µM* | 9.0% | 14.4%
SMILES | ELG1 genotox | SMN2 splice up | NPC1 promoter act | FLuc modulator | Rab9 promoter act | ELG1 repair inh
CCn1c(C)nc2cc(C(=O)NNC(=S)Nc3ccc(Cl)cc3Cl)ccc21 | -4.0% | -7.7% | 2.6% | ? | -1.3% | 28.6%
Cc1ccc(N(CC(=O)N/N=C/c2cc(C)n(-c3ccccc3C)c2C)S(C)(=O)=O)cc1 | -1.5% | 0.5% | -4.8% | 16.9µM* | 2.6% | 17.1%
O=C(NC1CCN(C(=O)c2ccccc2Br)CC1)c1ccccc1 | -3.4% | . | -2.4% | 0.5% | -0.8% | -11.7%
CCOc1ccc(NC(C)=O)cc1 | 1.8% | 7.7% | -1.2% | 4.1% | -2.0% | 13.3%
COc1ccc(/C=N/NC(=O)c2cccc(NC(=O)c3ccccc3Cl)c2)cc1 | 0.0% | . | -19.0% | 5.36µM* | -1.6% | ?
CCCN1C(=O)/C(=C/c2ccc(N3CCCC3)c(C)c2)NC1=S | 2.8% | -31.7% | -0.4% | ? | -0.1% | 10.3µM*
Fc1ccc(Nc2nc(N3CCOCC3)nc(N3CCOCC3)n2)cc1Cl | 10.8% | . | -6.7% | 0.1% | -3.5% | ?
CCCCCCCCCCCCCC(=O)N[C@H](C)[C@@H](O)c1ccccc1 | . | 4.0% | . | . | . | .
CCOc1ccccc1NC(=O)Cn1nnc2sc3c(c2c1=O)CCC(C(C)(C)C)C3 (stereo not drawn) | . | -14.1% | . | -2.1% | . | .
O=C1C(c2ccccc2)=[N+]([O-])c2ccccc21 | ? | . | 12.9% | 12µM* | 22.2% | ?
CCOc1ccccc1C(=O)Nc1ccc2nc3n(c(=O)c2c1)CCCCC3 | -0.8% | . | -7.4% | 15.1µM* | 4.9% | -26.0%
CC#CCOC(=O)c1c(C)nc2sc3c(c2c1N)CCC(O)C3 (stereo not drawn) | 16.4µM* | -59.3% | -10.0%[46.1 µM] | ? | -23.8%[46.1 µM] | -11.4%
CC(=O)N1CCN(S(=O)(=O)c2cccc(C(=O)NNC(=O)COc3ccc(F)cc3)c2)CC1 | -1.0% | . | -1.4% | 0.3% | -2.6% | 14.9%
CCN(Cc1ccccc1)c1ccc(/C=C(\C#N)c2ccccn2)cc1 | ? | . | 3.55µM* | 7.57µM* | 1.41µM* | ?
CC1CCN(S(=O)(=O)c2cc(C(=O)NC3(C)CCS(=O)(=O)C3)ccc2Br)CC1 (stereo not drawn) | 0.3% | . | -6.1% | 3.7% | -5.5% | -11.8%
COc1ccc(C(=O)Nc2ccc3nc(C)c(C)nc3c2)cc1 | 8.0% | . | 24.0% | ? | 13.6% | ?
COc1ccc(CCNc2nc3c(c(=O)n(C)c(=O)n3C)n2Cc2ccccc2Cl)cc1OC | . | -7.8% | . | 1.9% | . | .
CC(=O)Nc1ccc(-c2cc(C(=O)O)c3ccc(C)cc3n2)cc1 | 8.6% | . | 18.3% | 16.9µM* | 3.7% | ?
CCCCC(=O)Nc1nnc(/C=C/c2ccc(OC)cc2)s1 | 8.7% | . | 15.5% | -11.5% | 19.8% | -5.3%
